DAX1 inh-1 – NR0B1 (DAX1) inhibition; 340,000 tested, 0.99% active; inhibition, % at 6.75 µM; P51843; AID 504766; HEK293 Gal4-DAX1 luciferase reporter, luminescence;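 active means inhibition above the mean over all tested compounds plus 3 SD, cut at about 4.2% in these data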;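 further: 0% = DAX1-transfected cells with DMSO and 100% = empty-vector control cells with DMSO; inhibition shows as a rise in luminescence from relieved DAX1 repression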
Target sequence (P51843 207-470 limits assumed): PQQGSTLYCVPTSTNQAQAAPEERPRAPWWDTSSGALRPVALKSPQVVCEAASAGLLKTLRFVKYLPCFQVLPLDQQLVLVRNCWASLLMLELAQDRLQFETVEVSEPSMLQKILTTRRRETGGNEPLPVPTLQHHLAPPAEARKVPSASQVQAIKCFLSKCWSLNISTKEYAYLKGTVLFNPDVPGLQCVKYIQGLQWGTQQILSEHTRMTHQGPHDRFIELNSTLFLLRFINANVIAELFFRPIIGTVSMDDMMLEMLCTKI
ssDAF-12 act – activators of S. stercoralis DAF-12 nuclear receptor. HEK293 ssDAF-12/GRIP1 lit1-tk-luc reporter, luminescence; % of 3 µM dafachronic acid response. activation, % at 6.8 µM. 370,000 tested, 1% active. AID 652126;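 active means activation above the mean over all tested compounds plus 3 SD, cut at about 0.9% in these data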;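 further: 0% = DMSO-only wells and 100% = 3 µM delta7-dafachronic acid wells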
hcDAF12 agonist – activators of H. contortus DAF-12 nuclear receptor; AID 652067; activation, % at 6.8 µM; 370,000 tested, 1.4% active; HEK293 hcDAF-12 lit1-tk-luc reporter, luminescence; 0% DMSO, 100% Δ7-dafachronic acid;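 active means activation above the mean of all tested compounds plus 3 SD, cut at about 5.5% in these data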;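 further: 100% = response to 3 µM Δ7-dafachronic acid high control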
hgDAF-12 ag – hgDAF-12 agonism, primary luciferase screen; HEK293 GAL4-hgDAF12 UAS-luciferase reporter, agonist luminescence; normalized to butyrate control; activation, % at 6.8 µM; 370,000 tested, 1.8% active;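 active means activation above a cutoff set at the mean of all screened compounds plus 3 SD, cut at about 10% in these data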;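 further: 0% = DMSO wells and 100% = sodium butyrate wells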
SMARCA2 act – activators of SMARCA2 function | MG213 cells, MMTV-luciferase reporter, dexamethasone, overnight | activation, % at 9.1 µM | 370,000 tested, 1% active | AID 652017; in the data active means activation above about 7.8%;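 further: 0% = vehicle wells and 100% = reference activator wells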
DAX1 inh-2 – blocks DAX1 repression of SF-1 activated StAR promoter | HEK293T StAR-luciferase reporter, SF-1/DAX-1 repression relief | inhibition, % at 6.8 µM | 370,000 tested, 1.1% active;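 active means inhibition above the mean over all tested compounds plus 3 SD, cut at about 3.6% in these data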;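 further: 0% = DAX-1 cells with DMSO and 100% = cells lacking DAX-1 with DMSO; higher inhibition means more luminescence from relief of DAX-1 repression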
* marks the source's active call; other numbers are inactive results; · = no result given. Compounds with a hit are over-represented: about 4.8% of the library has one in this group of screens.

SMILES	DAX1 inh-1	ssDAF-12 act	hcDAF12 agonist	hgDAF-12 ag	SMARCA2 act	DAX1 inh-2
O=C(COc1ccc(Cl)cc1Cl)NC(=O)N1CCCCC1	2	0	2	12*	3	2
O=C(CC12CC3CC(CC(C3)C1)C2)NC(=S)N1CCCCC1	1	1.2*	-1	0	-2	0
CC(c1nccs1)N(C)C(=O)CCc1nnc(Cc2c[nH]c3ccccc23)o1 (centres undefined)	0	3.5*	2	-4	-5	-1
Cc1ccc(Nc2nc(N)c([N+](=O)[O-])c(NCCO)n2)cc1C	4.4*	0	1	2	-1	0
Cc1cccc(C(C)C)c1NC(=O)CSc1cccc[n+]1[O-]	-1	0	-1	-2	-3	0
Cc1ccc(NC(=O)c2ccc(C(=O)c3ccccc3)cc2)nc1	1	-1	-1	5	-1	3.9*
Cc1ccc(O)c(-c2cc(-c3ccccc3C)[nH]n2)c1	0	0	1	7	1	0
O=C1NC(c2cccc([N+](=O)[O-])c2)=CCN1c1ccccc1O	1	2.3*	1	4	-4	0
CCCSc1nnc(NC(=O)c2ccco2)s1	6.1*	-1	2	5	-2	3
CCOP(=O)(OCC)C(NC(=O)Nc1ccc(Cl)c(Cl)c1)c1ccccc1 (centres undefined)	0	-1	1	0	-1	-1
CN(C)S(=O)(=O)c1cc(NC(=O)CN2CCc3ccccc32)ccc1Cl	-1	1.0*	5	6	-2	0
CS(=O)(=O)N(CC(=O)Nc1cccc([N+](=O)[O-])c1)c1ccccc1	2	0	0	2	1	0
Cc1ccc(-c2cc3nc(NCCc4ccncc4)n(C)c(=O)c3s2)cc1	·	0	1	10	0	4.0*
O=C(CNC(=O)c1ccc(Br)cc1)NC1CC1	0	-1	-1	-1	4	-1
COc1cccc(C(=O)NNC(=O)c2ccc(NS(=O)(=O)c3cccs3)cc2)c1OC	0	0	-1	3	-2	0
C=CCOc1ccc2c3c(c(=O)oc2c1)CCCC3	4.3*	-1	-1	1	-1	-1
O=C(O)c1ccc(-n2ncc3c2/C(=C/c2cccc([N+](=O)[O-])c2)CC3)cc1	0	0.9*	4	0	1	0
CC1CCCCC1NC(=O)C1CCN(S(=O)(=O)c2ccc3c(c2)CCC(=O)N3)CC1 (centres undefined)	5.1*	-2	1	-3	-1	0
Cc1ccc(C(=O)Nc2ccc(F)cc2F)o1	0	0	0	2	-2	0
S=c1[nH]nc(-c2ccco2)n1-c1ccccc1Cl	-1	0	1	3	1	4.3*
CCN(CCCC(=O)c1ccc(F)cc1)CCc1ccccc1	0	-1	0	1	4	0
Cc1ccccc1NC(=O)C(C)N1C(=O)c2ccccc2C1=O (centres undefined)	-1	0	-1	2	4	0
Cc1nc(CNC(=O)c2cc(COc3c(F)cccc3F)on2)cs1	6.3*	-2	1	-1	-3	0
COc1ccc(Cl)cc1N(C(C)=O)c1nc(C)cc(C)c1C#N	5.1*	-1	5.9*	0	0	0
COc1ccc(-c2oc(=O)c3cc(OC)c(OC)cc3c2-c2ccc3c(c2)OCO3)cc1	1	-1	-1	2	5	0
CNC(=O)c1ccsc1NC(=O)CS(=O)(=O)c1ccccc1	-1	-1	-1	-1	0	1
Cn1ncc2c(NCc3ccccc3)ncnc21	-1	-1	0	-1	-4	0
COc1cc(C(=O)Nc2c(C(=O)O)[nH]c3ccccc23)cc(OC)c1OC	1	1	6.1*	1	-3	0
COc1ccc(-c2cc3ccccc3oc2=O)cc1	2	0	5	13*	2	2

From PubChem BioAssay
